According to PubChem BioAssay (NCATS):
Results filed as inconclusive are left out. A call without a number means that no potency is given here. Calls of active or inactive are those of the source. The call rests on the fitted dose curve; in most records, active means well fitted cell-killing curve with a large enough effect; inconclusive means small, poorly fitted or top-dose-only effect; inactive means flat fitted curve, though single readings scatter.

test: qHTS of pediatric cancer cell lines to identify multiple opportunities for drug repurposing: Primary screen for TC32 cells (AID 1347089); settings: TC32 Ewing sarcoma viability, CellTiter-Glo luminescence, 48 h; series mostly up to 45.8 µM; further: nearly all actives have a fitted effect of over 60% in size
Source text: Drug repurposing or repositioning has been offered as a strategy for drug development in oncology programs. This approach has special potential for childhood cancers and other rare or orphan diseases, where the expected return on new drug development has been a disincentive to pharmaceuticals.
In this project we exploit the poly-pharmacology of drugs to discover new indications via phenotypic screening of a panel of 19 well-characterized cell lines derived from solid tumors seen in children and adolescents. The goal is to identify approved drugs with previously unrecognized anticancer properties that has the potential to reveal new mechanisms and biological processes involved in carcinogenesis or drug resistance. We employed a titration-based paradigm (quantitative high-throughput screening or qHTS), where all compounds were tested at multiple concentrations for their effect on cell viability. Concentration-response curves (CRCs) were derived directly from the primary screen, and both potency and efficacy values were used to identify compounds with robust bioactivity profiles. We screened the NIH Chemical Genomics Center (NCGC) Pharmaceutical Collection (NPC) and Mechanism Interrogation Plate (MIPE) small molecule collections of approved and investigational compounds against these cell lines; and measured metabolically active cells after 48 hours of compound treatment as a proxy for cell viability.
Assay Submitter: Nathalia J. Martinez, National Center for Advancing Translational Sciences, National Institutes of Health, Rockville, MD, USA; email: natalia.martinez@nih.gov
[1] Shen, M et al. Quantitative high-throughput phenotypic screening of pediatric cancer cell lines identifies multiple opportunities for drug repurposing. Oncotarget 2017 Dec 19;9(4):4758-4772. PMID 29435139.
The cells were obtained from University of North Carolina (UNC), Pediatric Preclinical Testing Program (PPT), and Coriell Institute (CI).
qHTS cell viability assay:
Cells were assayed in growth media at a density of 500-1,000 cells/well. Five microliters of cells were dispensed into 1,536-well, white, solid-bottom, TC-treated plates (Greiner Bio One) using a multidrop dispenser and incubated at 37 degrees C, 5% CO2, under a humidified atmosphere for 5 hours. Twenty-three nanoliters of compounds and controls (neutral control DMSO or positive control bortezomib at final concentration of 2.3 uM) were subsequently transferred by Kalypsys pintool. For primary screens, the MIPE collection was tested at 11-point dilutions (final concentrations range from 0.78 nM to 46 µM) and the NPC collection at 8-point dilutions (final concentrations range from 0.59 nM to 46 µM). Compounds tested in follow-up screens were assayed at 11-point dilutions. Cells were incubated for 48 hours, followed by addition of 3 uL of CellTiter-Glo (Promega). After a 15min incubation at room temperature, samples were analyzed for luminescence intensity using a ViewLux High-throughput CCD imager equipped with clear filters.
Potency means the concentration at half of the fitted maximal effect.

Row | SMILES | Potency
1 | O=C(N[C@@H](c1ccccc1)[C@@H]1CCCCN1)c1cccc(C(F)(F)F)c1Cl | inactive
2 | O=C1NC(=O)C(=Cc2cccc(C(F)(F)F)c2)S1 | inactive
3 | CC(C)(C)C(=O)Oc1ccc2c(c1)nc(NC(=O)c1cccc([N+](=O)[O-])c1)n2CCCO | inactive
4 | OC[C@H]1O[C@@H](Oc2cc(O)cc(C=Cc3ccc(O)cc3)c2)[C@H](O)[C@@H](O)[C@H]1O | inactive
5 | O=C1NCC2(CCN(CCc3ccccc3)CC2)O1 | inactive
6 | CO[C@H]1C=CO[C@@]2(C)Oc3c(C)c(O)c4c(O)c(c5c(c4c3C2=O)NC2(CCN(CC(C)C)CC2)N=5)=NC(=O)C(C)=CC=C[C@H](C)[C@H](O)[C@@H](C)[C@@H](O)[C@@H](C)[C@H](OC(C)=O)[C@H]1C | inactive
7 | CC(=O)O[C@]1(C(C)=O)CC[C@H]2[C@@H]3C=C(Cl)C4=CC(=O)[C@@H]5C[C@@H]5[C@]4(C)[C@H]3CC[C@@]21C | inactive
8 | NC[C@@H]1O[C@@H](O[C@H]2[C@@H](O)[C@H](O[C@@H]3[C@@H](O)[C@@H](N)C[C@H](N)[C@H]3O[C@H]3O[C@H](CN)[C@@H](O)[C@@H](O)[C@H]3N)O[C@H]2CO)[C@H](N)[C@@H](O)[C@@H]1O | inactive
9 | COc1cccc2c1CCCC2CCCN1CCN(C2CCCCC2)CC1 (stereo not given) | inactive
10 | C[C@H]1[C@H](NC(=O)C(=NOC(C)(C)C(=O)O)c2csc(N)n2)C(=O)N1S(=O)(=O)O | inactive
11 | COc1ccc(C2CC(c3ccccc3)=NN2c2ccc(S(N)(=O)=O)cc2)cc1 (stereo not given) | inactive
12 | C[C@]12CC[C@@H]3c4ccc(O)cc4C[C@@H](CCCCCCCCCS(=O)CCCC(F)(F)C(F)(F)F)[C@H]3[C@H]1CC[C@H]2O (stereo not given in full) | inactive
13 | CC(C)(Cc1ccc2ccccc2c1)NC[C@@H](O)COc1cccc(Cl)c1C#N | inactive
14 | C=C1C(=O)[C@@]23C(CC[C@@H]1[C@H]2O)[C@@]12CO[C@]3(O)[C@@H](O)[C@@H]1C(C)(C)CC[C@@H]2O (stereo not given in full) | 16.5 µM (active)
15 | COc1ccc2c(Oc3ccc(NC(=O)c4c(C)n(CC(C)(C)O)n(-c5ccccc5)c4=O)cc3F)ccnc2c1 | inactive
16 | CCCNC(=O)NS(=O)(=O)c1ccc(Cl)cc1 | inactive
17 | C=C1C(=O)OC2C=C(C)CCC=C(C)CCC12 (stereo not given) | inactive
18 | C[C@H](NC(=O)c1sccc1OCc1ccc(Cl)cc1)c1ccccc1 | inactive
19 | O=C(O)Cc1cccc2ccccc12 | inactive
20 | COC(=O)N[C@H](C(=O)N1CCC[C@@H]1c1ncc(-c2ccc(-c3ccc(-c4cnc([C@@H]5CCCN5C(=O)[C@@H](NC(=O)OC)C(C)C)[nH]4)cc3)cc2)[nH]1)C(C)C | inactive

Row | SMILES | Potency
21 | O=C(O)C(O)Cc1ccc(O)c(O)c1 (stereo not given) | inactive
22 | CN(C)CCC(c1ccccc1)c1ccccn1 (stereo not given) | inactive
23 | Cc1cnc(C(=O)O)c[n+]1[O-] | inactive
24 | C[N+](C)(C)CC(=O)O | inactive
25 | COc1cc(NC(=O)c2ccc(-c3ccc(Cl)cc3)o2)cc(OC)c1 | inactive
26 | Oc1ccc(C2=Cc3ccc(O)cc3OC2)cc1 | 7.39 µM (active)
27 | C[C@@H]1CCN(C(=O)CC#N)C[C@H]1N(C)c1ncnc2[nH]ccc12 | inactive
28 | C[N+]1(C)[C@@H]2CC(OC(=O)[C@H](CO)c3ccccc3)C[C@H]1[C@H]1O[C@@H]12 (stereo not given in full) | inactive
29 | Cc1ccc(Nc2cc(-c3cccc(N4C(=O)c5ccccc5C4=O)c3)ncn2)cc1NS(C)(=O)=O | inactive
30 | Oc1ccc(C2CCN(c3ccnc4ccccc34)CC2)cc1O | inactive
31 | Cc1[nH]c(C=C2C(=O)Nc3ccc(S(=O)(=O)Cc4c(Cl)cccc4Cl)cc32)c(C)c1C(=O)N1CCC[C@H]1CN1CCCC1 | inactive
32 | CC[C@H]1OC(=O)[C@H](C)[C@@H](O[C@H]2C[C@@](C)(OC)[C@@H](O)[C@H](C)O2)[C@H](C)[C@@H](O[C@@H]2O[C@H](C)C[C@H](N(C)C)[C@@H]2O)[C@](C)(O)C[C@@H](C)CN(C)[C@H](C)[C@@H](O)[C@]1(C)O | inactive
33 | CN[C@@H](C)C(=O)N[C@H]1CN(C(=O)CC(C)C)CC[C@H]2CC[C@@H](C(=O)NC(c3ccccc3)c3ccccc3)N2C1=O | inactive
34 | CC=C(C)C(=O)O[C@H]1C(C)=C[C@]23C(=O)[C@@H](C=C(CO)[C@@H](O)[C@]12O)[C@H]1[C@@H](C[C@H]3C)C1(C)C | inactive
35 | CC(C)n1cnc2c(NCCCCCCNC(=O)OC(C)(C)C)nc(NCCO)nc21 | inactive
36 | COc1cc2nc(-c3ccc(N4CCN(C)CC4)cc3)nc(NCCN3CCOCC3)c2cc1OC | 0.523 µM (active)
37 | CC(=Cc1ccccc1)C=C1SC(=S)N(CC(=O)O)C1=O | inactive
38 | CN(C)C1CCN(C(=O)c2ccc(NC(=O)Nc3nc(N4CCOCC4)nc(N4CCOCC4)n3)cc2)CC1 | 0.0658 µM (active)
39 | CCCCCCCCCCCC1=C(O)C(=O)C=C(O)C1=O | inactive
40 | CC(=O)Nc1ccc([C@H](C)C(=O)Nc2ncc(C(C)C)s2)cc1 | 16.5 µM (active)
